{"source": "PubChem BioAssay AID540335", "about": "(Broad Institute, 2011)", "note": "In all, about 1,300 compounds went through this assay and about 270 (21%) were called active.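 How the source made its calls: active means dose-dependent rise or fall in viability, either side of zero, with half-maximal concentration at or below a set limit; inconclusive means flat curve at 30 to 70% viability loss, or poor fit; inactive means flat within 30% either way, or potency beyond limit.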 Only a sample is shown. Measured potencies and affinities stand elsewhere."}
{"experiment": "proliferation inhibition in MITF-low A375 cells – cell-based, cherry-pick samples, set 2, counter-screen for MITF modulator project, dose response (AID 540335);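 further: A375 human melanoma cells which do not depend on MITF; 0% = median of neutral control wells and 100% = double that signal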", "settings": "CellTiter-Glo ATP luminescence, 24 h; series mostly up to 35 µM; activity change, negative = decreased viability: at the top concentration"}
{"smiles": "Cn1cc([N+](=O)[O-])c(C(=O)Nc2nc(-c3ccc(Cl)cc3)cs2)n1", "activity change, negative = decreased viability": "-6.64% (inactive)"}
{"smiles": "COc1ccc(C(NC(C)=O)c2ccc3cccnc3c2O)c(OC)c1", "note": "(stereo not given)", "activity change, negative = decreased viability": "-33.9% (inactive)"}
{"smiles": "COc1cc(OC)cc(C(=O)Nc2ccc3c(c2)OCCO3)c1", "activity change, negative = decreased viability": "-32.1% (inactive)"}
{"smiles": "COc1cccc(NC(=O)Nc2cccc(C(=O)O)c2)c1", "activity change, negative = decreased viability": "1.68% (inactive)"}
{"smiles": "COC(=O)CCS(=O)(=O)c1nc(-c2ccccc2)cc(C(F)(F)F)n1", "activity change, negative = decreased viability": "47.7% (inactive)"}
{"smiles": "Cc1nc(C)c(C(=O)N/N=C/c2cc(Br)ccc2O)s1", "activity change, negative = decreased viability": "-27.5% (inactive)"}
{"smiles": "O=C(N/N=C/c1cccc2cccnc12)c1ccccc1O", "activity change, negative = decreased viability": "-38% (inactive)"}
{"smiles": "Cc1ccc(C#CC[N+]2(CC#Cc3ccc(C)cc3)CCCCC2)cc1", "activity change, negative = decreased viability": "-31.7% (inactive)"}
{"smiles": "O=C(Nc1nc(-c2ccccn2)cs1)c1ccc([N+](=O)[O-])o1", "activity change, negative = decreased viability": "-35.5% (inactive)"}
{"smiles": "CS(=O)(=O)N1CCN(c2ccc(NC(=O)c3ccc([N+](=O)[O-])o3)cc2)CC1", "activity change, negative = decreased viability": "4.88% (inactive)"}
{"smiles": "Cc1cccc(NC(=O)c2ccc([N+](=O)[O-])o2)c1C", "activity change, negative = decreased viability": "-10.1% (inactive)"}
{"smiles": "COc1cc(/C=N/N=C(N)N)ccc1OCc1ccc(Cl)cc1", "activity change, negative = decreased viability": "-96.4% (inactive)"}
{"smiles": "Cc1cc(NC(=O)c2ccc([N+](=O)[O-])o2)ccc1NC(=O)c1ccco1", "activity change, negative = decreased viability": "-30.9% (inactive)"}
{"smiles": "COc1ccccc1NS(=O)(=O)c1cc(NC(=O)c2ccc(Cl)nc2)ccc1Cl", "activity change, negative = decreased viability": "-3.13% (inactive)"}
{"smiles": "CCCCNc1nc(=S)n(-c2ccccc2)c(C)c1C(C)=O", "activity change, negative = decreased viability": "8.62% (inactive)"}
{"smiles": "CC(=O)Nc1ccc2c(c1)ncn2-c1ccccc1", "activity change, negative = decreased viability": "8.14% (inactive)"}
{"smiles": "CC(=O)Nc1ccc(-c2nc3ccccc3o2)cc1", "activity change, negative = decreased viability": "8.49% (inactive)"}
{"smiles": "Cn1nc([N+](=O)[O-])nc1S(C)(=O)=O", "activity change, negative = decreased viability": "-14.2% (inactive)"}
{"smiles": "CS(=O)(=O)c1ncc(Cl)c(C(=O)Nc2ccc(N3CCOCC3)cc2)n1", "activity change, negative = decreased viability": "-15.9% (inactive)"}
{"smiles": "O=C(c1ccc(S(=O)(=O)Cc2ccccc2Cl)c([N+](=O)[O-])c1)N1CCN(c2ccccn2)CC1", "activity change, negative = decreased viability": "-4.16% (inactive)"}
{"smiles": "O=C(Cc1ccc2c(c1)OCO2)NN=Cc1ccc([N+](=O)[O-])o1", "activity change, negative = decreased viability": "-3.36% (inactive)"}
{"smiles": "Cn1nnnc1Sc1ncnc2scc(-c3cccs3)c12", "activity change, negative = decreased viability": "6.26% (inactive)"}
{"smiles": "O=C(NC1CCCC(C(F)(F)F)C1)c1ccc([N+](=O)[O-])o1", "note": "(stereo not given)", "activity change, negative = decreased viability": "18.6% (inactive)"}
{"smiles": "CCCN1CCC(NCc2cn(C)nc2-c2ccc(Oc3ccccc3)cc2)CC1", "activity change, negative = decreased viability": "-5.6% (inactive)"}
{"smiles": "CC(O)CNC(=O)C1CCN(Cc2ccc(OCc3ccccc3)cc2)CC1", "note": "(stereo not given)", "activity change, negative = decreased viability": "1.88% (inactive)"}
{"smiles": "O=C(O)c1ccc(N/N=C/c2ccc3nccnc3c2)cc1", "activity change, negative = decreased viability": "-35.1% (inactive)"}
{"smiles": "CN(C)CCCNC(=O)/C(=C\\c1ccc(-c2ccc(Br)cc2)o1)NC(=O)c1ccccc1", "activity change, negative = decreased viability": "-70.8% (inactive)"}
{"smiles": "Cc1ccc(C(=O)N/C(=C\\c2ccc(-c3ccccc3[N+](=O)[O-])o2)C(=O)NCCN(C)C)cc1", "activity change, negative = decreased viability": "-8.4% (inactive)"}
{"smiles": "Cc1ccc(-c2nc(C(=O)NCCCN(C)C)cc3c2[nH]c2ccccc23)cc1", "activity change, negative = decreased viability": "-4.39% (inactive)"}
{"smiles": "CCOCCCNC(=O)/C(C#N)=C/c1ccc([N+](=O)[O-])o1", "activity change, negative = decreased viability": "4.45% (inactive)"}
{"smiles": "CCN(CC)CCC(=O)N1C/C(=C/c2ccccc2)C(=O)/C(=C\\c2ccccc2)C1", "activity change, negative = decreased viability": "71.7% (inactive)"}
{"smiles": "COc1cc(NC(=O)COc2ccccc2[N+](=O)[O-])ccc1NC(=O)c1cccs1", "activity change, negative = decreased viability": "-36.8% (inactive)"}
{"smiles": "O=C(Cn1ncc(Cl)c(Cl)c1=O)Nc1ccc2c(c1)OCO2", "activity change, negative = decreased viability": "26.9% (inactive)"}
{"smiles": "O=C(c1ccccc1)c1cc(Cl)ccc1N1C(=O)C=CC1=O", "activity change, negative = decreased viability": "-30.6% (inactive)"}
{"smiles": "O=C(N/N=C/c1ccc([N+](=O)[O-])o1)c1ccc(O)cc1", "activity change, negative = decreased viability": "-17.7% (inactive)"}
{"smiles": "Cc1cc(Sc2ncnc(N)c2[N+](=O)[O-])ncn1", "activity change, negative = decreased viability": "-35.7% (inactive)"}
{"smiles": "COc1cccc2sc(N3CCN(C(=O)c4ccc([N+](=O)[O-])o4)CC3)nc12", "activity change, negative = decreased viability": "-6.34% (inactive)"}
{"smiles": "Cc1cccc2sc(N(CCCN(C)C)C(=O)c3nc4ccccc4s3)nc12", "activity change, negative = decreased viability": "-16.6% (inactive)"}
{"smiles": "CN(C)c1ccc(C2=NOC(CN3C(=O)c4ccccc4S3(=O)=O)C2)cc1", "note": "(stereo not given)", "activity change, negative = decreased viability": "1.39% (inactive)"}
{"smiles": "COc1cc(OC)cc(-c2oc(=O)c3cc(OC)c(OC)cc3c2C(F)(F)F)c1", "activity change, negative = decreased viability": "-13.4% (inactive)"}
{"smiles": "CCN1CCN(c2ccc(Nc3ccnc4ccccc34)cc2)CC1", "activity change, negative = decreased viability": "-24% (inactive)"}
{"smiles": "CCOc1ccc(NC(=O)Nc2cccc(C(=O)O)c2)cc1", "activity change, negative = decreased viability": "-33.1% (inactive)"}
{"smiles": "O=C(Nc1nnc(Cc2ccccc2)s1)c1ccccc1", "activity change, negative = decreased viability": "4.38% (inactive)"}
{"smiles": "Cc1ccc(/C=N/Nc2ccc(C(=O)O)cc2)s1", "activity change, negative = decreased viability": "-4.8% (inactive)"}
{"smiles": "O=C(c1ccc([N+](=O)[O-])s1)N1CCN(c2ccccn2)CC1", "activity change, negative = decreased viability": "2.25% (inactive)"}
{"smiles": "C/C(=N\\NC(=O)C(c1ccccc1)c1ccccc1)c1ccccn1", "activity change, negative = decreased viability": "-34.8% (inactive)"}
{"smiles": "O=c1c2ccccc2cnn1CCOc1ccccc1", "activity change, negative = decreased viability": "-29.7% (inactive)"}
{"smiles": "Cc1nc2ccccc2n1/N=C/c1ccc([N+](=O)[O-])s1", "activity change, negative = decreased viability": "-9.11% (inactive)"}
{"smiles": "CN(C)C1CCN(Cc2cc(COCc3ccccc3)c3cccnc3c2O)C1", "note": "(stereo not given)", "activity change, negative = decreased viability": "-37.2% (inactive)"}
{"smiles": "CCCOCc1ccc(O)c2ncccc12", "activity change, negative = decreased viability": "-26.4% (inactive)"}
{"smiles": "Cc1cc(C(C)(C)C)cc(C)c1Cn1c2[n+](c3ccc(C(F)(F)F)cc31)CCCCC2", "activity change, negative = decreased viability": "-33.6% (inactive)"}
{"smiles": "Cc1ccc(-n2nnnc2CNC(=O)c2ccc([N+](=O)[O-])o2)cc1C", "activity change, negative = decreased viability": "9.47% (inactive)"}
{"smiles": "Cc1nc2nc(C)c(NS(=O)(=O)c3ccc4c(c3)CCCC4)c(=O)n2[nH]1", "activity change, negative = decreased viability": "12.3% (inactive)"}
{"smiles": "CN(Cc1ccccc1)C1=CC(=[N+]2CCCC2)CC(C)(C)C1", "activity change, negative = decreased viability": "-13.8% (inactive)"}
{"smiles": "CCCN(CCC)C1=CC(=[N+]2CCCC2)CC(C)(C)C1", "activity change, negative = decreased viability": "-26.9% (inactive)"}
{"smiles": "CN(C)S(=O)(=O)c1ccc(-c2csc(N/N=C/c3ccco3)n2)cc1", "activity change, negative = decreased viability": "-2.6% (inactive)"}
{"smiles": "CCOc1ccc(N/C=C/C(=O)c2ccc(OC)c(OC)c2)cc1", "activity change, negative = decreased viability": "-11.4% (inactive)"}
{"smiles": "COc1ccc(C(=O)N/N=C/c2cc(Br)ccc2O)cc1OC", "activity change, negative = decreased viability": "-39.9% (inactive)"}
{"smiles": "Cc1ccc(-c2n[nH]c(=O)c3ccccc23)cc1S(=O)(=O)NCC1CCCO1", "note": "(stereo not given)", "activity change, negative = decreased viability": "8.17% (inactive)"}
{"smiles": "COc1ccc(C(=O)/C=C/C(=O)N(CC(=O)NC2CCCCC2)Cc2ccc(F)cc2)c(O)c1", "activity change, negative = decreased viability": "-9.41% (inactive)"}
{"smiles": "COc1ccc(NC(=O)NC(=O)c2ccccc2)cc1", "activity change, negative = decreased viability": "-1.06% (inactive)"}
{"smiles": "COc1ccc(N/N=C/c2c(C(=O)O)ccc3ccccc23)cc1", "activity change, negative = decreased viability": "-34.8% (inactive)"}
{"smiles": "N#CC(C#N)=C1C=CC=CN1/C(=C\\c1ccco1)C(=O)c1ccc(Cl)cc1", "activity change, negative = decreased viability": "75.5% (inactive)"}
{"smiles": "COc1ccccc1-c1cc(C(F)(F)F)nc(S(C)(=O)=O)n1", "activity change, negative = decreased viability": "-3.05% (inactive)"}
{"smiles": "Cc1ccc2c(C(=O)CCl)c(C)[nH]c2c1", "activity change, negative = decreased viability": "-16.4% (inactive)"}
{"smiles": "O=S(=O)(CC(CN1CCCCC1)N1CCCCC1)c1ccc2ccccc2c1", "note": "(stereo not given)", "activity change, negative = decreased viability": "-11.5% (inactive)"}
{"smiles": "COc1ccc(C(=O)C(CN2CCOCC2)c2ccccc2)cc1", "note": "(stereo not given)", "activity change, negative = decreased viability": "-14.1% (inactive)"}
{"smiles": "CC(NC(=O)C12CC3CC(CC(C3)C1)C2)C(=O)NN=Cc1ccc([N+](=O)[O-])o1", "note": "(stereo not given)", "activity change, negative = decreased viability": "-13.3% (inactive)"}
{"smiles": "COC1=C(c2ccccc2)C(=O)c2ccccc2C1=O", "activity change, negative = decreased viability": "-38.7% (inactive)"}
{"smiles": "COc1ccc(-c2nc(-c3ccccc3OC)no2)cc1OC", "activity change, negative = decreased viability": "1.79% (inactive)"}
